# Experimental data: PubChem BioAssay
# The source made the active and inactive calls.
# Columns and labels:
# [1] = test system: Plasmodium falciparum Sir2 (PF13_0152, Sir2A); test: Plasmodium falciparum Sir2A binding compounds – biochemical, small-molecule microarray, 635 nm fluorescence, primary screen (AID 1098); conditions: fluorescence 635 nm, higher = more signal;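 further: score merges spot fluorescence intensity with its signal-to-noise ratio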
# [2] = probe aDKK1 binding to arrayed compounds – biochemical, biotinylated probe, 635/667 nm fluorescence, primary screen (AID 1099); conditions: small-molecule microarray, higher = more signal;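 further: score merges 667nm spot fluorescence with signal to noise across triplicate slides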
# [3] = probe aCHRDL2 binding to arrayed compounds – biochemical, biotinylated probe, 635/667 nm fluorescence, primary screen (AID 1100); conditions: small-molecule microarray, higher = more signal
# [4] = change in splice reporter luminescence, either direction, cell-based, HEK293, spliceosome inhibition project, primary screen (AID 1101); conditions: HEK293 splicing luciferase reporter, 24 h, higher = more signal, called active from +8 up or from −8 down;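 further: HEK293 cells carrying a splicing-competent luciferase reporter gene; test concentration not given here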
# [5] = target: Fibroblast growth factor 10 (Homo sapiens) (UniProt O15520); test: compounds binding fibroblast growth factor 10 – biochemical, small-molecule microarray, 635 nm fluorescence, primary screen (AID 1102); conditions: FGF10 binding, fluorescence 635 nm, higher = more signal
# Chain of Fibroblast growth factor 10 (Homo sapiens) (O15520 whole entry, looked up): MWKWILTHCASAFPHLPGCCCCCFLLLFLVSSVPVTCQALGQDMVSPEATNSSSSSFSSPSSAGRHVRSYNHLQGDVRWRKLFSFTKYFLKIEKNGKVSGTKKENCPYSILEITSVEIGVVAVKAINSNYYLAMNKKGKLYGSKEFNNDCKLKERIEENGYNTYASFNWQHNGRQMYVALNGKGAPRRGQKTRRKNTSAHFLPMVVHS
# [6] = test system: glycogen synthase kinase-3 (GSK3A per assay name; protocol says GSK3B); test: compounds binding glycogen synthase kinase-3 – biochemical, small-molecule microarray, 635 nm fluorescence, GSK3A, primary screen (AID 1103); conditions: fluorescence 635 nm, higher = more signal; further: the record names both GSK3A and GSK3B
# [7] = target: Epidermal growth factor receptor (Homo sapiens) (UniProt P00533); test: compounds binding epidermal growth factor receptor – biochemical, small-molecule microarray, 635 nm fluorescence, primary screen (AID 1104); conditions: EGFR binding, higher = more signal;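 further: score merges 667 nm emission intensity with spot signal to noise over triplicate slides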
# Chain of Epidermal growth factor receptor (Homo sapiens) (P00533 whole entry, looked up): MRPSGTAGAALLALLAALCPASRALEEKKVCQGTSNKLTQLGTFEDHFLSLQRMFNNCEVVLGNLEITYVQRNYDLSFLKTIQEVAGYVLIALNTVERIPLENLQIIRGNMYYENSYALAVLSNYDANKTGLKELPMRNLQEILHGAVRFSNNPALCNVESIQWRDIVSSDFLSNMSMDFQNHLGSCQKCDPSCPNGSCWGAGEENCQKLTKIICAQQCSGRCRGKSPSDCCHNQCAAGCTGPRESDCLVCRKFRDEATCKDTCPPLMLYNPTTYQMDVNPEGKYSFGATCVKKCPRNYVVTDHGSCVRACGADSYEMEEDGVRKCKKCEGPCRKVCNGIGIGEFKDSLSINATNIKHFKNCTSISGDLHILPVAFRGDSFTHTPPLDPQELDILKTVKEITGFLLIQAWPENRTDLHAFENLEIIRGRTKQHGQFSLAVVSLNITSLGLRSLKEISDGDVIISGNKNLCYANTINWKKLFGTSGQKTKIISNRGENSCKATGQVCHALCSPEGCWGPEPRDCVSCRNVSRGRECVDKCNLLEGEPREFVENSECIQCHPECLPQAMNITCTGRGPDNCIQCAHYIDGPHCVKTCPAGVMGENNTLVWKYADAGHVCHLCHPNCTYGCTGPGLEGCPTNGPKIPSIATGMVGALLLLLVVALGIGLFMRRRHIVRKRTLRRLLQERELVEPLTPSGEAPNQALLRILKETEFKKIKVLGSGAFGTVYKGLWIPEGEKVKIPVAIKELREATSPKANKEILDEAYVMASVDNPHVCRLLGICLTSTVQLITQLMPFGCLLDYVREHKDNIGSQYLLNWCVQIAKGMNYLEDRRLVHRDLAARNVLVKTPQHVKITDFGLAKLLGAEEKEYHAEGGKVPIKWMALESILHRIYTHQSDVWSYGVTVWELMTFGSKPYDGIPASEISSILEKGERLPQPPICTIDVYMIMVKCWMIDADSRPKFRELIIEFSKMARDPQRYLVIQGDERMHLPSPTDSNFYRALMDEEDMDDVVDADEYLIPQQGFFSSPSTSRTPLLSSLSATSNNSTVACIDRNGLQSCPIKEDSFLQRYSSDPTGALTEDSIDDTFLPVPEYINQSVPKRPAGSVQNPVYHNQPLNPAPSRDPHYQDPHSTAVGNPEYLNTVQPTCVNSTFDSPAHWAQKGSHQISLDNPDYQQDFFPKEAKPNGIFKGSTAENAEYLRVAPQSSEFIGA
# [8] = target: Follistatin-related protein 3 (Homo sapiens) (UniProt O95633); test: compounds binding follistatin-related protein 3 – biochemical, small-molecule microarray, 635 nm fluorescence, primary screen (AID 1105); conditions: FSTL3 binding, higher = more signal;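 further: score merges emission near 667 nm and signal to noise per printed spot across three slides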
# Chain of Follistatin-related protein 3 (Homo sapiens) (O95633 whole entry, looked up): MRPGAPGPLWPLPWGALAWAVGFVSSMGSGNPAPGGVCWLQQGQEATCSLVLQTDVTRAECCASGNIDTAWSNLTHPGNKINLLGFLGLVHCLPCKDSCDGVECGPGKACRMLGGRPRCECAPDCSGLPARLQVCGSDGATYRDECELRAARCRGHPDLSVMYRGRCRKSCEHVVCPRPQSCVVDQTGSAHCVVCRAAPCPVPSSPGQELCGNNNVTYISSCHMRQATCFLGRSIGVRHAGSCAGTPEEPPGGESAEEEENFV
# [9] = target: Dickkopf-related protein 1 (Homo sapiens) (UniProt O94907); test: small molecules binding DKK1 protein – biochemical, small-molecule microarray, 635 nm fluorescence scan, primary screen (AID 1106); conditions: higher = more signal;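 further: score merges emission near 667 nm with signal to noise over three replicate slides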
# Chain of Dickkopf-related protein 1 (Homo sapiens) (O94907 whole entry, looked up): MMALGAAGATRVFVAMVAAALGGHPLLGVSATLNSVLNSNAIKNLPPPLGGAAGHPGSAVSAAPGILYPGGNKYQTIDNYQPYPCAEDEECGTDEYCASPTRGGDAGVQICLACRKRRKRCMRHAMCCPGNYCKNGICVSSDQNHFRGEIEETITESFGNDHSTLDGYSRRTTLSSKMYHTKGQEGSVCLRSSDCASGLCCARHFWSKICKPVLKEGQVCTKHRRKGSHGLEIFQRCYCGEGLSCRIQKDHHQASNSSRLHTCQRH
# [10] = test system: Inhibin beta A chain (activin A); test: small molecules binding activin A – biochemical, small-molecule microarray, 635 nm fluorescence scan, primary screen (AID 1107); conditions: INHBA, higher = more signal;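 further: mouse activin A protein probed at 4.33 µg/mL on printed slides; score merges bound-protein fluorescence near 667 nm with spot signal-to-noise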
# [11] = test system: Human papillomavirus type 1a protein E7 (residues 44-93); test: small molecules binding HPV E7 44-93 – biochemical, small-molecule microarray, residues 44-93, 635 nm fluorescence, primary screen (AID 1108); conditions: fluorescence 635 nm, higher = more signal;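 further: E7 fragment applied at 1 µg/mL in TBST for 1 h at 4 C; score combines spot fluorescence with its signal to noise ratio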
# [12] = hepatitis C replication reporter changes, two-sided – Huh7 cells, luciferase reporter, HCV replication inhibitor project, primary screen (AID 1109); conditions: Huh7 HCV replicon luciferase reporter, 48 h; higher = more signal;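 further: huh7 hepatoma cells harbouring a luciferase neomycin HCV replicon reporter; luciferase luminescence as measure of HCV replicon replication; test concentration not given here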
# [13] = target: Left-right determination factor 2 (Homo sapiens) (UniProt O00292); test: small molecules binding LEFTY2 protein – biochemical, small-molecule microarray, 635 nm fluorescence scan, primary screen (AID 1110); conditions: higher = more signal
# Chain of Left-right determination factor 2 (Homo sapiens) (O00292 whole entry, looked up): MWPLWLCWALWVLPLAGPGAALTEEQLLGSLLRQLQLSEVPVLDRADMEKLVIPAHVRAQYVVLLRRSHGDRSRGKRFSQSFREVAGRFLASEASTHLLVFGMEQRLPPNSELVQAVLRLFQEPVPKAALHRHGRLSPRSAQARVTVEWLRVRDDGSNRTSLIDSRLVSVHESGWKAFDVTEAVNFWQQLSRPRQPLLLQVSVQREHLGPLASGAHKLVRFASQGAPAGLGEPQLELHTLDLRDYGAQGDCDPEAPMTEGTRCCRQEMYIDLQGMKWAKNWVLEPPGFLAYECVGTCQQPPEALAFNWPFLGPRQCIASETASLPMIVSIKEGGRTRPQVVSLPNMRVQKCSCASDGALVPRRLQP
# [14] = target: Calmodulin-1 (Homo sapiens) (UniProt P0DP23); test: small molecules binding calmodulin-1 with EGTA – biochemical, small-molecule microarray, Cy5-labelled CALM1, profiling panel (AID 1111); conditions: Cy5-CALM1 binding fluorescence, higher = more signal;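 further: labelled calmodulin applied in Tris saline Tween buffer holding calcium plus EGTA and DTT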
# [15] = target: Calmodulin-1 (Homo sapiens) (UniProt P0DP23); test: small molecules binding Ca-loaded calmodulin-1 – biochemical, small-molecule microarray, Cy5-labelled CALM1, plus calcium, artefact control for SMM control-protein annotation, profiling panel (AID 1112); conditions: Cy5-CALM1 binding fluorescence, higher = more signal;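 further: score merges spot fluorescence with signal to noise from triplicate slides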
# [16] = probe aWnt5a binding to arrayed compounds – biochemical, biotinylated probe, 635/667 nm fluorescence, primary screen (AID 1113); conditions: small-molecule microarray, higher = more signal;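 further: score merges 667 nm fluorescence intensity with signal-to-noise per printed feature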
# [17] = probe aShh binding to arrayed compounds – biochemical, biotinylated probe, 635/667 nm fluorescence, primary screen (AID 1114); conditions: small-molecule microarray, higher = more signal;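 further: probe is biotin-labelled aShh protein from a stem cell growth factor screen; measures binding of labelled protein to compounds printed on the slide; score merges feature fluorescence at 667 nm with signal-to-noise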
# [18] = probe aNog binding to arrayed compounds – biochemical, biotinylated probe, 635/667 nm fluorescence, primary screen (AID 1115); conditions: small-molecule microarray, higher = more signal;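 further: probe is biotinylated aNog protein used at 0.15 µg/mL for 1 h at 4 C; z-score combines 667 nm fluorescence of each spot with its signal to noise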
# [19] = target: Torsin-1A-interacting protein 1 (Homo sapiens) (UniProt Q5JTV8); test: compound microarray binding of lysate hLAP1 – cell lysate, small-molecule microarray, COS7 lysate, 635/667 nm fluorescence, primary screen (AID 1116); conditions: 635 nm fluorescence, higher = more signal
# Chain of Torsin-1A-interacting protein 1 (Homo sapiens) (Q5JTV8 whole entry, looked up): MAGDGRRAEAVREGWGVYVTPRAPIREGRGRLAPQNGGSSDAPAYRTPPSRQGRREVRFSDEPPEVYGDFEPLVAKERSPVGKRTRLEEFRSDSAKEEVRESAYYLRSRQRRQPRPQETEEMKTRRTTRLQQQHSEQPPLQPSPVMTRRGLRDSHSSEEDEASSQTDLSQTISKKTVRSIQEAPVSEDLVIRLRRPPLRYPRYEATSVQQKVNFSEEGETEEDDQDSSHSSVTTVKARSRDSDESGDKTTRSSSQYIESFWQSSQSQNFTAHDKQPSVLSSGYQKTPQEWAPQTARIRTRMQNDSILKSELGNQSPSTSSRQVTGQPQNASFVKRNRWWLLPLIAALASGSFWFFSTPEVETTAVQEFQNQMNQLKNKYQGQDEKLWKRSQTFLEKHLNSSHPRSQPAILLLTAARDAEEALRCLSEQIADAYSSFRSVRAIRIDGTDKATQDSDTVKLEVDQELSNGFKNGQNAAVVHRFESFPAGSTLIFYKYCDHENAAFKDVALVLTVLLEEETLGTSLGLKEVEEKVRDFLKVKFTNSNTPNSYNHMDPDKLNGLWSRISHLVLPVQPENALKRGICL
# [20] = target: Alpha-bungarotoxin (Bungarus multicinctus) (UniProt P60615); test: compounds binding labelled alpha-BTX control protein – biochemical, small-molecule microarray, Alexa647 label, 635/667 nm fluorescence, artefact control for SMM control protein annotation, profiling panel (AID 1117); conditions: alpha-BTX-A647 binding fluorescence, higher = more signal
# Chain of Alpha-bungarotoxin (Bungarus multicinctus) (P60615 whole entry, looked up): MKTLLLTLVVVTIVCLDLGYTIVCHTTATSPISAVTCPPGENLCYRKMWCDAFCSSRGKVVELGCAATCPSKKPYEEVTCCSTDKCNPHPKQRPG
Structure (SMILES),composite z-score [1],composite z-score [2],composite z-score [3],z-score [4],composite z-score [5],composite z-score [6],composite z-score [7],composite z-score [8],composite z-score [9],composite z-score [10],composite z-score [11],z-score [12],composite z-score [13],composite z-score [14],composite z-score [15],composite z-score [16],composite z-score [17],composite z-score [18],composite z-score [19],composite z-score [20]
COc1ccc([Si](C)(C)[C@@H]2[C@@H](CC(=O)N3CCC[C@H]3CO)O[C@]3(C(=O)N(Cc4ccc(N5CCOC5=O)cc4)c4ccccc43)[C@H]2C)cc1,1.4,-0.3,0.135,-1.58 (inactive),0.25,0.946,-0.0626,0.388,0.366,0.0014,1.06,-1.58,0.327,1.08,0.461,-0.175,0.0121,-0.402,1.1,0.931
COc1ccc([Si](C)(C)[C@H]2[C@H](CCO)O[C@@]3(C(=O)N(Cc4cccc(N5C(=O)c6ccccc6Oc6ccccc65)c4)c4ccccc43)[C@@H]2C)cc1,0.742,-0.109,-0.236,-1.93 (inactive),0.396,-0.479,0.111,-0.628,-0.0781,0.212,0.72,-4.89,-0.296,0.29,0.53,-0.091,-0.262,-0.0816,0.449,0.71
CC(C)C[C@@H]1NC(=O)[C@@]23C(=O)N[C@@H](Cc4ccccc4)C2[C@H](C)[C@@]2(C)O[C@H]2C3/C=C/C/C=C\CNC(=O)CNC1=O (stereo not given in full),1.19,-0.268,-0.51,0.103 (inactive),0.452,0.202,0.127,0.768,0.268,1.4,0.346,0.349,0.259,-0.535,-0.963,-0.0478,-0.138,-0.125,0.189,0.49
CC(C)OC(=O)CC(=O)CC(O)c1cccc([N+](=O)[O-])c1 (stereo not given),0.784,0.645,0.851,-2.86 (inactive),0.366,0.814,-0.113,0.753,-0.229,0.916,1.31,-1.6,0.117,0.834,0.17,0.264,0.418,-0.138,1.24,0.288
NC(=O)N1C(=O)C2C(C1=O)C1C=C(CCCO)C2C(c2ccc(CN3CCCC3)cc2)N1Cc1cc2c(cc1Br)OCO2 (stereo not given),-0.0167,-0.204,0.228,0.343 (inactive),0.325,0.177,-0.287,-0.0816,0.388,0.45,-1.36,-1.51,0.943,-0.666,-0.361,-0.128,0.0796,-0.252,0.187,-0.493
NC(=O)N1C(=O)C2C(C1=O)C1C=C(CCCO)C2C(c2ccc(CN3CCCC3)cc2)N1Cc1sc2ccccc2c1Cl (stereo not given),0.0883,-0.291,0.233,-0.497 (inactive),0.528,-0.42,-0.243,-0.744,-0.29,-0.0473,0.53,-2.9,-0.292,0.302,0.424,-0.0735,-0.0146,-0.342,-0.218,0.187
C=CCC(OC(C)=O)[C@@H]1[C@@H](N(Cc2cccc3ccccc23)C(=O)c2ccc(-c3ccccc3)cc2)c2cc(OCCCO)ccc2N1C(=O)Cc1ccc2ccccc2c1 (stereo not given in full),-0.121,-0.0459,0.428,-1.08 (inactive),-0.179,-0.328,-0.0303,0.228,-0.624,0.45,-0.515,-0.105,-0.181,0.858,0.912,0.0399,0.0278,-0.0773,0.438,0.106
CN(C)CCCNC(=O)[C@@]1(C)c2ccccc2C(=O)N(Cc2ccc(OC(F)(F)F)cc2)[C@H]1c1ccc(CO)cc1,1.33,-0.0469,0.63,0.399 (inactive),-0.365,-0.417,-0.786,-0.811,-0.912,0.462,0.0228,-2.26,-1.01,-0.415,0.522,-0.115,-0.0978,0.738,1.76,1.5
COc1ccc(C(=O)Nc2cccc(CN3C(=O)[C@@]4(O[C@@H](CC(=O)N5CCC[C@H]5CO)[C@H]([Si](C)(C)c5ccc(OC)cc5)[C@H]4C)c4ccccc43)c2)cc1,1.21,-0.0379,-0.183,1 (inactive),0.43,0.744,0.527,0.839,0.496,0.182,0.843,-3.13,0.801,1.26,0.78,-0.0643,-0.142,-0.138,1.72,2.08
C=CCC(OC(C)=O)[C@@H]1[C@@H](N(Cc2cccc3ccccc23)C(=O)Cc2ccc(OC)cc2)c2cc(OCCCO)ccc2N1C(=O)c1ccc2ccccc2c1 (stereo not given in full),0.0596,0.0644,0.256,-1.68 (inactive),0.045,-0.344,0.0359,0.627,0.234,1.35,0.233,-0.922,0.139,0.468,-0.385,-0.0398,0.138,-0.23,0.119,0.337
C=C(CCCC)/C(=C/C[C@H](OC(=O)c1ccncc1)c1ccccc1OCCO)c1cc(C(=O)OC)ccc1OC,0.209,-0.126,0.023,-0.63 (inactive),0.864,0.325,0.0323,0.636,0.273,1.17,1.22,-2.89,-0.015,-0.0646,-0.636,-0.0331,0.0684,-0.305,0.869,-0.056
